Values joined by “and” are separate entries in the source; they are usually repeats but may differ in a detail not shown here. Equal values may be shown once. Inconclusive results are not listed. The source holds several records for some structures; these can differ, active in one and inactive in another. Active and inactive are the calls of the source. Unless noted, calls follow the shape of the dose curve; as a rule, active = well fitted curve in the direction sought with a large enough effect in the repeat runs; inconclusive = weak or mixed curves; inactive = no such curve, though single readings can be large; an effect the other way counts as inactive or inconclusive.
Key:
[1] = qHTS assay to identify small molecule antagonists of the glucocorticoid receptor (GR) signaling pathway - cell viability counter screen (AID 720693); settings: GR-bla HeLa viability, CellTiter-Glo luminescence, 18 h, with 5 nM dexamethasone present; series mostly up to 58.5 µM; also: nearly all actives have a fitted effect of over 55% in size
[2] = qHTS assay for identifying genotoxic compounds that show differential cytotoxicity against isogenic chicken DT40 cell lines with known DNA damage response pathways - wild type cell line (AID 743012); settings: DT40 wild type chicken cells viability, CellTiter-Glo, 40 h; series mostly up to 68.4 µM; also: nearly all actives have a fitted effect of over 60% in size; also: potency is read from the fitted curve at half-maximal effect
In short: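 300 wt DT40 cells/well; cpd (DMSO) pintool-transferred after ~0.5 h at 37 C/5% CO2; 40 h incubation; CellTiter-Glo added, 30 min RT; luminescence read.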

[3] = qHTS assay for identifying genotoxic compounds that show differential cytotoxicity against isogenic chicken DT40 cell lines with known DNA damage response pathways - Rad54/Ku70 mutant cell line (AID 743015); settings: DT40 Rad54/Ku70 mutant viability, CellTiter-Glo, 40 h; series mostly up to 66.8 µM; also: nearly all actives have a fitted effect of over 60% in size; also: potency is read from the fitted curve at half-maximal effect
[4] = qHTS assay to identify small molecule antagonists of the androgen receptor (AR) signaling pathway using the MDA cell line - cell viability counter screen (AID 743041; also: nearly all actives have a fitted effect of over 45% in size); settings: MDA-kb2 viability, CellTiter-Fluor, 16 h, cells co-treated with R1881 androgen agonist; series mostly up to 70.3 µM
In short: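 Viability read by CellTiter-Fluor fluorescence in the same wells as the antagonist screen, added after 15.5 h of a 16 h, 37C exposure. Human breast carcinoma MDA-kb2 AR-luc cells, compounds co-dosed with agonist R1881.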

[5] = qHTS assay for identifying genotoxic compounds that show differential cytotoxicity against isogenic chicken DT40 cell lines with known DNA damage response pathways - Rev3 mutant cell line (AID 743014); settings: chicken DT40 Rev3-/- viability, CellTiter-Glo, 40 h; series mostly up to 68.4 µM; also: nearly all actives have a fitted effect of over 55% in size; also: potency is read from the fitted curve at half-maximal effect
[6] = qHTS assay to identify small molecule antagonists of the androgen receptor (AR) signaling pathway - cell viability counter screen (AID 743033; also: nearly all actives have a fitted effect of over 45% in size; also: potency is read from the fitted curve at half-maximal effect); settings: AR-bla HEK293 viability, CellTiter-Glo luminescence, 16 h; series mostly up to 58.5 µM
[7] = molecular target: Androgen receptor (Homo sapiens) (UniProt P10275); assay: qHTS assay to identify small molecule antagonists of the androgen receptor (AR) signaling pathway (AID 743035; active = well fitted inhibition curve with a large enough effect in the signal ratio in the repeat runs, not every such curve was filed as active; the % refers to the signal ratio); settings: HEK293 AR-UAS-bla, R1881-stimulated, beta-lactamase FRET, 16 h; series mostly up to 58.5 µM
Androgen receptor (Homo sapiens), sequence (P10275 whole entry, looked up): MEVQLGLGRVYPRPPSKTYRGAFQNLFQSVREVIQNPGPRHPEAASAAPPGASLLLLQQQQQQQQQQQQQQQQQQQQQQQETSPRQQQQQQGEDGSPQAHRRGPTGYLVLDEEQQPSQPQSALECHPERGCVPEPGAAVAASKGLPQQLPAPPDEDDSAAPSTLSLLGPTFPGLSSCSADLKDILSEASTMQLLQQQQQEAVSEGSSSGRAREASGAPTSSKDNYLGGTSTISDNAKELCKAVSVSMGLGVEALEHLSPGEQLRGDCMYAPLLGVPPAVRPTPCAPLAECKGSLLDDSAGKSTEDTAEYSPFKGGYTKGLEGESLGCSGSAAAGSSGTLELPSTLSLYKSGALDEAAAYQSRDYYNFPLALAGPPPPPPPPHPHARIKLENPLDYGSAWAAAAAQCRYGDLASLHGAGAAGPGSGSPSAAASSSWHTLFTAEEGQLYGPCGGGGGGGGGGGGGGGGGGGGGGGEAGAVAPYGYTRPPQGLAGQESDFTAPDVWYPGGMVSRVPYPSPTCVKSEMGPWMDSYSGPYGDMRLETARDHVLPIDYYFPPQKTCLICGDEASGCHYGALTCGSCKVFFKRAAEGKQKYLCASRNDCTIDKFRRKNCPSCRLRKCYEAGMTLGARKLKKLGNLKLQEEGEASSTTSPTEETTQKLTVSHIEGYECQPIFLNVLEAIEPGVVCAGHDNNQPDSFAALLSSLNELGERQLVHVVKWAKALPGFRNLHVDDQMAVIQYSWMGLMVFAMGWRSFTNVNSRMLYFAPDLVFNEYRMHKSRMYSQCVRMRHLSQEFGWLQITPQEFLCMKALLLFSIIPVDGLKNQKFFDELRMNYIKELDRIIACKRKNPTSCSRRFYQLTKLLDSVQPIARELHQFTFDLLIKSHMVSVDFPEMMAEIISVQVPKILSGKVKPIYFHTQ
In short: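 In this cell-based reporter screen, compounds were tested in concentration series against R1881-activated HEK293 cells expressing beta-lactamase under UAS control; after 16 h at 37C, FRET substrate was added and fluorescence read 2 h later.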

[8] = molecular target: Androgen receptor (Homo sapiens) (UniProt P10275); assay: qHTS assay to identify small molecule agonists of the androgen receptor (AR) signaling pathway (AID 743036; active = well fitted activation curve with a large enough effect in the signal ratio in the repeat runs, with a control signal flat, not every such curve was filed as active; the % refers to the signal ratio); settings: HEK293 AR-UAS-bla GripTite, beta-lactamase FRET ratio, 16 h; series mostly up to 62.4 µM
In short: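 HEK293 cells stably carrying a UAS-driven beta-lactamase reporter (GeneBLAzer AR-UAS-bla-GripTite) were plated at 2,000 cells/well, rested 4 h at 37C, then exposed to compounds in DMSO for 16 h. LiveBLAzer B/G FRET substrate was added for 2 h at room temperature; fluorescence read.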

[9] = molecular target: Androgen receptor (Homo sapiens) (UniProt P10275); assay: qHTS assay to identify small molecule agonists of the androgen receptor (AR) signaling pathway using the MDA cell line (AID 743040; also: nearly all actives have a fitted effect of over 20% in size; also: potency is read from the fitted curve at half-maximal effect); settings: MDA-kb2 AR-luc cells, MMTV luciferase, 16 h; series mostly up to 70.3 µM
In short: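 Luciferase agonist assay: 16 h compound exposure at 37C without CO2 in MDA-kb2 AR-luc cells, whose MMTV promoter responds to both AR and GR. Luminescence measured after 30 min room-temperature incubation with ONE-Glo.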

[10] = molecular target: Androgen receptor (Homo sapiens) (UniProt P10275); assay: qHTS assay to identify small molecule antagonists of the androgen receptor (AR) signaling pathway using the MDA cell line (AID 743042; also: nearly all actives have a fitted effect of over 55% in size); settings: MDA-kb2 AR-luc, MMTV luciferase, R1881 antagonist, 16 h; series mostly up to 70.3 µM
In short: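 Antagonist mode: compounds plus R1881 agonist added to MDA-kb2 AR-luc cells, incubated 16 h at 37C. Luciferase reporter luminescence quantified, with multiplexed CellTiter-Fluor readout for cell viability.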
% is scaled to controls: 0 for no effect and ±100 for the full control effect.

Nc1nc2c(ncn2COC(CO)CO)c(=O)[nH]1
active: Potency [2] 2.85 µM | Potency [3] 8.04 µM
inactive: outcome [1] | Potency [4]

CCC(=O)OC(C)c1ccccc1 (stereo unspecified)
inactive: outcome [1] | Potency [5] | Potency [3] | Potency [6] | Potency [4]

CN1CCC(=C2c3ccccc3CC(=O)c3sccc32)CC1
inactive: outcome [1] | Potency [6] | Potency [4]

CC(=O)CC(C)(C)C1CCCCC1
inactive: outcome [1] | Potency [2] | Potency [3] | Potency [6] | Potency [4]

CCOC(=O)[C@H](CCc1ccccc1)N[C@@H](C)C(=O)N1[C@H](C(=O)O)C[C@@H]2CCC[C@@H]21
inactive: outcome [1] | Potency [2] | Potency [3] | Potency [6] | Potency [4]

NCCc1cnc[nH]1
inactive: outcome [1] | Potency [2] | Potency [3] | Potency [6] | Potency [4]

O=C1NC(=O)[C@@]2(CCOc3ccc(F)cc32)N1
inactive: outcome [1] | Potency [2] | Potency [3] | Potency [6] | Potency [4]

CCO/C([O-])=N/c1c[n+](N2CCOCC2)no1
inactive: outcome [1] | Potency [2] | Potency [3] | Potency [6] | Potency [4]

CCCC(=O)O[C@]1(C(=O)CO)CC[C@H]2[C@@H]3CCC4=CC(=O)CC[C@]4(C)[C@H]3[C@@H](O)C[C@@]21C
inactive: Potency [2] | Potency [5] | Potency [3] | Potency [4]

Cc1c(NC(C)C)c(=O)n(-c2ccccc2)n1C
inactive: outcome [1] | Potency [2] | Potency [3] | Potency [6] | Potency [4]

CCOc1ccc(C(=O)OCCN(CC)CC)cc1
inactive: outcome [1] | Potency [6] | outcome [7] | outcome [8] | Potency [9] | Potency [4] | Potency [10]
active: Potency [5] 21.1 µM | Potency [3] 26.6 µM

COC(=O)NN
inactive: Potency [2] | Potency [5] | Potency [3] | Potency [6] | Potency [4]

COc1cc(C(=O)N2CCCCCCC2)cc(OC)c1OC
inactive: outcome [1] | Potency [6] | Potency [4]
active: Potency [2] 21.1 µM

CC(=O)OC/C=C(\C)CC/C=C(\C)CCC=C(C)C
active: Potency [5] 61.1 µM | Potency [3] 61.1 µM
inactive: outcome [1] | Potency [6] | Potency [4]

CCCCCCCCCCCCN(CCCCCCCCCCCC)CCCCCCCCCCCC
inactive: outcome [1] | Potency [3] | Potency [6] | Potency [4]

O=c1cc(-c2ccccc2)oc2ccccc12
inactive: Potency [6] | Potency [9] | Potency [4] | Potency [10]
active: Potency [2] 21.7 µM | Potency [5] 48.6 µM and 43.1 µM | Potency [3] 56.9 µM

N=c1nc(N2CCCCC2)cc(N)n1O
inactive: outcome [1] | Potency [3] | Potency [6] | Potency [4]

CCCCCCOC(=O)CCCCC(=O)OCCCCCC
inactive: outcome [1] | Potency [2] | Potency [3] | Potency [6] | Potency [4]

CCCCCCCCCCCCCC=O
inactive: viability change, negative = cytotoxic [1] -0.799% [at 7.04 µM] | activity change, negative = cytotoxicity [3] -24.1% [at 8.55 µM] | activity change, negative = cytotoxicity [6] 5.83% [at 7.04 µM] | viability change, negative = cytotoxic [4] -4.68% [at 8.47 µM]

COC(=O)C1=C(C)NC(C)=C(C(=O)OC)C1c1ccccc1[N+](=O)[O-]
inactive: outcome [1] | Potency [4]
inactive and 49 µM (active): Potency [6]

CS(=O)(=O)O
inactive: Potency [2] | Potency [5] | Potency [3] | Potency [6] | outcome [7] | outcome [8] | Potency [9] | Potency [4]

N=C(N)c1ccccc1
inactive: outcome [1] | Potency [2] | Potency [3] | Potency [6] | Potency [4]

CCOC(=O)c1c(C)n(C)c2ccc(O)cc12
inactive: outcome [1] | Potency [3] | Potency [6] | Potency [9] | Potency [4] | Potency [10]

FC1(F)C(F)(F)C(F)(F)C2(F)C(F)(F)C(F)(F)C(F)(F)C(F)(F)C2(F)C1(F)F (stereo unspecified)
inactive: outcome [1] | Potency [6] | outcome [7] | outcome [8] | Potency [9] | Potency [4] | Potency [10]
active: Potency [3] 21.1 µM

CC(=O)Nc1c(I)cc(I)c(C(=O)O)c1I
inactive: Potency [2] | Potency [5] | Potency [3] | Potency [4]

COc1nc(N)nc2c1ncn2[C@@H]1O[C@H](CO)[C@@H](O)[C@@H]1O
inactive: outcome [1] | Potency [2] | Potency [3] | Potency [6] | Potency [4]

Cc1cccn2c(=O)c(-c3nnn[nH]3)cnc12
inactive: outcome [1] | Potency [2] | Potency [3] | Potency [6] | Potency [4]

C=C1CC[C@H]2C[C@@H]1C2(C)C
inactive: outcome [1] | Potency [2] | Potency [6] | Potency [4]

C1CN(CCOCCN2CCOCC2)CCO1
inactive: outcome [1] | Potency [5] | Potency [3] | Potency [6] | Potency [4]

CCOC(=O)C(=O)OCC
inactive: outcome [1] | Potency [2] | Potency [3] | Potency [6] | Potency [4]

CN1CCN(c2cc3c(cc2F)c(=O)c(C(=O)O)cn3-c2ccc(F)cc2)CC1
active: Potency [2] 23.7 µM | Potency [3] 29.8 µM | Potency [9] 26.6 µM
inactive: outcome [1] | Potency [10]

Cc1ccc(=O)n(-c2ccccc2)c1
inactive: outcome [1] | Potency [2] | Potency [3] | Potency [6] | Potency [4]

CCCCCSCCCCC
active: Potency [5] 61.1 µM
inactive: outcome [1] | Potency [6] | Potency [4]

CC(C)NC(=O)NC(C)C
inactive: outcome [1] | Potency [5] | Potency [3] | Potency [6] | outcome [7] | outcome [8] | Potency [9] | Potency [4] | Potency [10]

C=C(C)CS(=O)(=O)O
inactive: outcome [1] | Potency [5] | Potency [3] | Potency [6] | Potency [9] | Potency [4] | Potency [10]

O=C(CCCN1CCN(c2ccccn2)CC1)c1ccc(F)cc1
inactive: outcome [1] | Potency [6] | Potency [4]

c1ccc([C@H]2CN3CCSC3=N2)cc1
inactive: outcome [1] | Potency [6] | Potency [4]

COc1c(N2C[C@@H]3CCCN[C@@H]3C2)c(F)cc2c(=O)c(C(=O)O)cn(C3CC3)c12
inactive: outcome [1] | Potency [2] | Potency [3] | Potency [6] | Potency [4]

O=c1[nH]c(=O)n([C@H]2C[C@H](O)[C@@H](CO)O2)cc1I
inactive: outcome [1] | Potency [4]
active: Potency [5] 1.8 µM | Potency [3] 2.02 µM

Reference: PubChem BioAssay (Tox21)
